Measured values taken from the OligoGym collection.

Target: LASP1
Experiment: pooled miR-30 sensor sort-seq; sequence = guide strand
Settings: shRNA
Also: reference of the scale not given here.

Sequence | sensor-assay potency score (higher = more potent)
TATATTACTGATCTGGTCCTGG | 0.21
TACACGATCTTGCCGCACCGGG | -1.34
TTATATTACTGATCTGGTCCTG | 0.57
ATGTTCAGTGTCATCTTGCAGG | -1.2
TATTTTATATTACTGATCTGGT | -0.425
TTGTAGCGCACCTGACTCTGGA | -0.666
TTTATGCCAGAACTTATCCAGA | -1.03
TTTTATATTACTGATCTGGTCC | -0.194
TACGCTGAAACCTTTGCCCTTG | 0.0341
TTGCAGTAGGGCTTCTTCTCGT | -0.401
TTCATGTTCAGTGTCATCTTGC | 0.197
TTCAGTGTCATCTTGCAGGTCT | 0.744

Target: LASS1
Experiment: as above
Settings: shRNA

Sequence | sensor-assay potency score (higher = more potent)
TGTCCATGTATAGCGTAGCGTA | -1.61
TAGAAGAGAAACTTCCAAGCGC | 0.296
TTGAAGTAAATGTTGAGCTTGG | 0.853
TAGCGTAGCGTAGATGGAGTGG | -0.207
TCGTAGAAGACAGATGGTGGGT | -0.363
TTGAAGAAGAAGTAGAAGGGGA | 0.612
TAGAGGCGGAACCAGAACCAGC | -1.74
TGGAGCAGCATGACCACCGAGT | -1.27
TATAGCGTAGCGTAGATGGAGT | -0.396
TAGTCGGTGCCAAACAGCAGGT | -1.18
AAACTTCCAAGCGCTCTCGGGC | -0.904
TAGGCACTGTAGCTCCAGCTGC | -1.01
